Among the data in PubChem BioAssay are composite z-score values, retold here.

The subject of this assay is Lefty1. As to the kind of experiment: Lefty1 protein binding to printed compounds – biochemical, small-molecule microarray, 635/667 nm fluorescence, primary screen (AID 1139). The following applies: fluorescence 635/667, higher = more signal.
For `CC[C@H]1C2=C3C(CC[C@H]4C(OCc5ccc(F)cc5C(F)(F)F)OC[C@](C)([C@@H]34)N(C(=O)OC(C)(C)C)C2)C(COC)C1COC` (stereo not given in full), the composite z-score is -0.477. The figure for `CC(C)N1C(=O)C[C@@](C(=O)NCCCN(C)C)(c2ccc([N+](=O)[O-])cc2)[C@H]1c1ccc(CO)cc1` is -0.0831. To `NC(=O)NCC#Cc1ccc2c(c1)[C@]1(C(=O)N2)[C@H](C(=O)NC[C@H](O)c2ccccc2)[C@H]2C(=O)O[C@H](c3ccccc3)[C@H](c3ccccc3)N2[C@@H]1c1ccc(OCCO)cc1` belongs -0.0126. As to `Cc1ccccc1C(O)C1C=CC2C(=O)N(C)C(=O)C2N1N(c1ccccc1)c1ccccc1` (stereo not given), the composite z-score is -0.543. To `C=CCC(OC(C)=O)[C@@H]1[C@@H](N(Cc2cc3ccccc3o2)C(=O)c2ccc(C)cc2)c2cc(OCCCO)ccc2N1C(=O)Cc1ccc(OC)cc1` (stereo not given in full) belongs -0.0083. Molecule `COC(=O)C1=CC(CCCO)=CC(C2CC2)N(C)C=C1C(=O)OC` (stereo not given) showed a composite z-score of -0.285. The figure for `COc1cc2c(cc1OC)CN(C(=O)[C@@H]1[C@H]3C(=O)O[C@H](c4ccccc4)[C@H](c4ccccc4)N3[C@H](c3ccc(OCCO)cc3)[C@@]13C(=O)Nc1ccc(C#CC4(O)CCCCCC4)cc13)CC2` is 1.38. The molecule `COc1cc(OC)c(C(O)C2C=CC3C(=O)N(c4ccccc4)C(=O)C3N2Nc2ccccc2)cc1Br` (stereo not given) came in with a composite z-score of 0.387. Molecule `COc1ccc([Si](C)(C)[C@@H]2[C@@H](CC(=O)N(CCO)Cc3ccccc3)O[C@]3(C(=O)N(Cc4cccc(N5C(=O)c6cccc7cccc5c67)c4)c4ccccc43)[C@H]2C)cc1` had a composite z-score of 0.972. The figure for `COC(=O)c1c2oc(c1C(=O)OC)C(=O)N(C)Cc1cn(nn1)C[C@H](Cc1ccccc1)NC(=O)N[C@H](CO)CC2` is 0.244; for `O=C(CS)NCCCCCCNC(=O)[C@H]1C[C@H]2C(=O)N[C@@H](Cc3ccccc3)C(=O)N2[C@H]1c1ccc(O)cc1` it is 0.852; for `O=C1C2C=CC(C(O)c3ccccc3)N(Nc3ccccc3F)C2C(=O)N1c1ccccc1` (stereo not given) it is 0.347.

Molecule `CC(C)(C)N1CC=CC23O[C@@H]4C=CCOC(=O)[C@@H]4[C@H]2C(=O)N(CCCCCCO)[C@@H]3C1=O` (stereo not given in full) registered a composite z-score of -0.447. The figure for `CCCCO[C@H]1C[C@H]2C(I)=C[C@@H]1C(=O)[C@]21CO1` is 0.351; for `C=CCOC(=O)[C@H]1[C@@H]2C(=O)O[C@@H](c3ccccc3)[C@@H](c3ccccc3)N2[C@@H](c2ccc(OCCOC(=O)[C@@H]3C[C@@H]4C(=O)N5CCC[C@H]5C(=O)N4[C@@H]3c3ccc(O)cc3)cc2)[C@]12C(=O)Nc1ccc(I)cc12` it is 0.698; for `C=CCOC(=O)[C@H]1[C@@H]2C(=O)O[C@@H](c3ccccc3)[C@@H](c3ccccc3)N2[C@@H](c2ccc(OCCOC(=O)[C@H]3C[C@H]4C(=O)N[C@@H](CCCCNC(C)=O)C(=O)N4[C@H]3c3ccc(O)cc3)cc2)[C@]12C(=O)Nc1ccccc12` it is 1.1.

Regarding `CCOc1cc(C(O)C2C=CC3C(=O)N(C)C(=O)C3N2Nc2ccccc2)ccc1O` (stereo not given), the composite z-score was -0.0696. Take `C#CCN([C@@H](Cc1ccc(O)cc1)C(=O)OC)[C@@H](/C=C/C1CC1)[C@H](O)Cc1ccccc1`: the composite z-score came out at 0.618. To `O=c1n(-c2ccccc2)c(=O)n2n1CC(COc1ccccc1)=C([C@H](O)CCc1ccccc1)[C@@H]2CO` belongs 0.635.

`CC(=O)NCCCC[C@@H]1NC(=O)[C@H]2C[C@@H](C(=O)NCCCC[N+](C)(C)C)[C@@H](c3cccc(OCCO)c3)N2C1=O` displayed a composite z-score of 1.71. The figure for `CN1C(=O)C2C=CC(C(O)c3ccccn3)N(N(c3ccccc3)c3ccccc3)C2C1=O` (stereo not given) is 0.0714.

As to `C[N+](C)(C)CCCCCCNC(=O)[C@H]1C[C@H]2C(=O)NCC(=O)N2[C@H]1c1ccc(O)cc1`, the composite z-score amounted to 1.59. The figure for `CCCC[C@@H]1C[C@H]1[C@@H](NC(=O)c1cccs1)c1ccc(C(F)(F)F)cc1` is 0.222; for `COc1ccc(CCN2C(=O)[C@@]3(Cc4ccccc42)c2ccccc2C(=O)N(Cc2ccccc2OC)[C@H]3c2ccc(CO)cc2)cc1` it is -1.55.

Molecule `C[C@@H]1NC(=O)[C@@]23C(=O)N[C@@H](Cc4ccccc4)C2[C@H](C)[C@@]2(C)O[C@H]2C3/C=C/C/C=C\CNC(=O)[C@@H]2CCCN2C1=O` (stereo not given in full) displayed a composite z-score of 0.0216. As to `C=C(/C(=C/C[C@H](OC(C)=O)c1cccc(OCCO)c1)c1cnc2ccccc2c1)C(C)C`, the composite z-score is 1.08.

With `[N-]=[N+]=NCc1ccccc1[C@H]1OC(c2ccc(OCCCO)cc2)=N[C@@]1(CCS(=O)(=O)c1ccccc1)C(=O)NCC(O)CO` (stereo not given in full), the composite z-score is -0.385.

Molecule `Cc1cc(C)cc(N2C(=O)CSC2c2cccc([N+](=O)[O-])c2)c1` (stereo not given) had a composite z-score of 1.53.

`COCCOC(=O)N1C(=O)[C@@]2(c3cc(C#CC4(O)CCCCCC4)ccc31)[C@H](c1ccc(O)cc1)N1[C@H](c3ccccc3)[C@H](c3ccccc3)OC(=O)[C@H]1[C@@H]2C(=O)NC[C@H](O)c1ccccc1` yielded a composite z-score of 1.28. On to `COC(=O)c1cn(C[C@@H](Cc2ccccc2)NC(=O)N[C@H](CO)CCc2oc(C(C)=O)c(C(=O)OC)c2C(=O)OC)nn1`, for which the composite z-score was found to be 1.17. The figure for `COC(=O)[C@@]1(Cc2ccccc2)[C@H]2c3cc(C(=O)N(C)C)n(Cc4c(CO)[nH]cc(C)c4=O)c3C[C@H]2CN1C(=O)c1ccccc1` is -0.016; for `CC(=O)NCCCC[C@@H]1NC(=O)[C@@H]2C[C@H](C(=O)NCCCC[N+](C)(C)C)[C@H](c3ccc(O)cc3)N2C1=O` it is 1.49; for `COc1ccc([Si](C)(C)[C@@H]2[C@@H](CC(=O)N3Cc4ccccc4C[C@H]3CO)O[C@]3(C(=O)N(C)c4ccccc43)[C@H]2C)cc1` it is 1.57. Consider `COCCOC(=O)N1C(=O)[C@@]2(c3cc(C#CC4=CCCCC4)ccc31)[C@H](C(N)=O)[C@H]1C(=O)O[C@H](c3ccccc3)[C@H](c3ccccc3)N1[C@@H]2c1ccccc1OCCO`, for which the composite z-score stood at 0.943. `COC(=O)[C@@]1(Cc2ccc(OC)cc2)[C@@H]2C(=CC(=O)[C@H]2CC(=O)C(=O)N(C)C)CN1C(=O)c1ccccc1` returned a composite z-score of -0.973.
